# Experiments:
# Assay in all cases: DAPPL (digital affinity profiling via proximity ligation, sequencing); 10 mM Tris-HCl pH 7.5, 50 mM NaCl, 1 mM DTT, 4% glycerol, room temperature, 30 min; GST-TFs on glutathione beads, 16-mer random dsDNA library, 0.1% formaldehyde crosslink after washing; high values mean tight binding
# FEV = biological target: T1, FEV (Homo sapiens, UniProt Q99581 1-238); settings: protein: recombinant; tags: N-terminal GST; dsDNA, one strand shown
# T1 sequence: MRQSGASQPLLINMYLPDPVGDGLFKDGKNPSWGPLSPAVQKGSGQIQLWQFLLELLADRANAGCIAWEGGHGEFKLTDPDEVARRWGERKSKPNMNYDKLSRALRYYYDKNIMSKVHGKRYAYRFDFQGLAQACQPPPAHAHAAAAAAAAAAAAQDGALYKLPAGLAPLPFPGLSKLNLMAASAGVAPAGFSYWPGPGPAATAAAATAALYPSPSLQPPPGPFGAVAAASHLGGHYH
# Summary of the method: (§1)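 In yeast, human transcription factors were expressed with a GST fusion, then pulled down on glutathione beads and given DNA barcodes. Pooled with a tag-only sample, they were exposed to 200 nmole of a 16-mer random double-stranded DNA library (Tris/NaCl/DTT/glycerol buffer, room temperature, 30 min), washed, crosslinked with 0.1% formaldehyde, proximity-ligated using BsaI/T4 ligase for 1 h at 37 °C, PCR-amplified and read on an Illumina NextSeq500. Each hexamer's frequency of reads for a factor, divided by the matching frequency for the tag-only sample, gives the binding signal.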
# ETV5 = ETV5 (Homo sapiens, UniProt P41161 1-510); settings: protein: recombinant; tags: N-terminal GST; dsDNA, one strand shown
# Summary of the method: as §1
# HSF1 = HSF1 (Homo sapiens, UniProt Q00613 1-529); settings: protein: recombinant; tags: N-terminal GST; chain copies: 3; dsDNA, one strand shown
# Summary of the method: as §1
# SPIC = biological target: T2, SPIC (Homo sapiens, UniProt Q8N5J4 1-248); settings: protein: recombinant; tags: N-terminal GST; dsDNA, one strand shown
# T2 sequence: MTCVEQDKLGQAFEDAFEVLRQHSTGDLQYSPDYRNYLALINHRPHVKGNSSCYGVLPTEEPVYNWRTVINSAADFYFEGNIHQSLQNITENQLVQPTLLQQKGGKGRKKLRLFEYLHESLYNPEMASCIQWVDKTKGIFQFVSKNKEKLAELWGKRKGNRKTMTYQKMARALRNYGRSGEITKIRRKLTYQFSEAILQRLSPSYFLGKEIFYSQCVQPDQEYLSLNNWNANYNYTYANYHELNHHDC
# Summary of the method: as §1
# ELF4 = ELF4 (Homo sapiens, UniProt Q99607 1-663); settings: protein: recombinant; tags: N-terminal GST; dsDNA, one strand shown
# Summary of the method: as §1
# ELK4 = biological target: T3, ELK4 (Homo sapiens, UniProt P28324-2 1-405); settings: protein: recombinant; tags: N-terminal GST; dsDNA, one strand shown
# T3 sequence: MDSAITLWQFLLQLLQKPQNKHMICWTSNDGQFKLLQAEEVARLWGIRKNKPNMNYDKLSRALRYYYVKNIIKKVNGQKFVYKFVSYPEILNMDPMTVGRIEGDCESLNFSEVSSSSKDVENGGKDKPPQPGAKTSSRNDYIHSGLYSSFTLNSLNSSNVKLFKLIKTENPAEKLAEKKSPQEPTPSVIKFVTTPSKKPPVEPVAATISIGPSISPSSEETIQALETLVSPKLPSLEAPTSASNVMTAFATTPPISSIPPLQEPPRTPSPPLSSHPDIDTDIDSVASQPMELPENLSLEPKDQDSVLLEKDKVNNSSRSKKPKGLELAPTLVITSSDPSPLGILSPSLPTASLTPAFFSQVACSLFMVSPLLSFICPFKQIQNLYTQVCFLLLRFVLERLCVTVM
# Summary of the method: as §1
# ETV2 = biological target: T4, ETV2 (Homo sapiens, UniProt O00321 1-342); settings: protein: recombinant; tags: N-terminal GST; dsDNA, one strand shown
# T4 sequence: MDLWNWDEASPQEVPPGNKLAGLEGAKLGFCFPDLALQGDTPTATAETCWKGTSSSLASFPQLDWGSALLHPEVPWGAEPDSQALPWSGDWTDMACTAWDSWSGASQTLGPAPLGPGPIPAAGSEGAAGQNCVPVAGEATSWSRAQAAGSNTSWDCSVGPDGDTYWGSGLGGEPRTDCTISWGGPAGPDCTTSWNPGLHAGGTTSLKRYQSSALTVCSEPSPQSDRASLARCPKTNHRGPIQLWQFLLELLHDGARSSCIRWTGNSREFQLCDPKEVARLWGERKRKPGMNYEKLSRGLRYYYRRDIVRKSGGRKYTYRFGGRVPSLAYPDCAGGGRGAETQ
# Summary of the method: as §1
# ELF3 = biological target: T5, ELF3 (Homo sapiens, UniProt P78545 1-371); settings: protein: recombinant; tags: N-terminal GST; dsDNA, one strand shown
# T5 sequence: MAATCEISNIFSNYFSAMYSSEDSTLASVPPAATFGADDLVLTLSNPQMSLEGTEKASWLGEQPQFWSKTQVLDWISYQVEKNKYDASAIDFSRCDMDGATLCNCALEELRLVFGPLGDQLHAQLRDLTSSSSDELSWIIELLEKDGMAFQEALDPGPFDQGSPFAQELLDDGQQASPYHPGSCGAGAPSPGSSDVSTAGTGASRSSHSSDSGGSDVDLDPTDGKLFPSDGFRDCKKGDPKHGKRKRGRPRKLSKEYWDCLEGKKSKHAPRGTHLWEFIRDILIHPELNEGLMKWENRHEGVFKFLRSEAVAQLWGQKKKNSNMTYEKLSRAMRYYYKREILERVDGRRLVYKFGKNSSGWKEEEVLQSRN
# Summary of the method: as §1
# CRX = CRX (Homo sapiens, UniProt O43186 1-299); settings: protein: recombinant; tags: N-terminal GST; dsDNA, one strand shown
# Summary of the method: as §1
# ETV1 = ETV1 (Homo sapiens, UniProt P50549 1-477); settings: protein: recombinant; tags: N-terminal GST; dsDNA, one strand shown
# Summary of the method: as §1
# ERF = biological target: T6, ERF (Homo sapiens, UniProt P50548 1-548); settings: protein: recombinant; tags: N-terminal GST; dsDNA, one strand shown
# T6 sequence: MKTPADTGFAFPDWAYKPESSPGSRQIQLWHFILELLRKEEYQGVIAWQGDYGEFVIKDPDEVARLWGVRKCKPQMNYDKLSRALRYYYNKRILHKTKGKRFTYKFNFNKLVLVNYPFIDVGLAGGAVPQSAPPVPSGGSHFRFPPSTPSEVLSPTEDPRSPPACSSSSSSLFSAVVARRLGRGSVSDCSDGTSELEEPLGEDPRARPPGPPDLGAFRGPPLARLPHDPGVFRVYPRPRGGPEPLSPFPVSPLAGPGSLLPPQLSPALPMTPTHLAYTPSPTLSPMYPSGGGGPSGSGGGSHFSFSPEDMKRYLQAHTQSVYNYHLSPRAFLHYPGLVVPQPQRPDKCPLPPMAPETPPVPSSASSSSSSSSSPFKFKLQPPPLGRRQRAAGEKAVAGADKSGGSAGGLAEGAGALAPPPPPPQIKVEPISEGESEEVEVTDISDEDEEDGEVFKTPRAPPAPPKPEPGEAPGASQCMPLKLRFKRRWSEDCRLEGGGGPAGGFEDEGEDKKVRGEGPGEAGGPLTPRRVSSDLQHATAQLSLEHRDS
# Summary of the method: as §1
# ETV3L = biological target: T7, ETV3L (Homo sapiens, UniProt Q6ZN32 1-361); settings: protein: recombinant; tags: N-terminal GST; dsDNA, one strand shown
# T7 sequence: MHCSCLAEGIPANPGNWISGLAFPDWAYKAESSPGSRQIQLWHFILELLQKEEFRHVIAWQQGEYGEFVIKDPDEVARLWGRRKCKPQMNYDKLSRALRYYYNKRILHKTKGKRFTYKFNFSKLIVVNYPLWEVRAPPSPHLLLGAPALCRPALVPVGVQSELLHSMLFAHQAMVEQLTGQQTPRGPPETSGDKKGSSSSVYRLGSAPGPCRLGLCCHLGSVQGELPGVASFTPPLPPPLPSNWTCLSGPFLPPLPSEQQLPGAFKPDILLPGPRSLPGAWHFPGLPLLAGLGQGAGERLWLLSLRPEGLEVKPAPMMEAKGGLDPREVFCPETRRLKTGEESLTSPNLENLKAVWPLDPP
# Summary of the method: as §1
# ETS2 = biological target: T8, ETS2 (Homo sapiens, UniProt P15036 1-469); settings: protein: recombinant; tags: N-terminal GST; dsDNA, one strand shown
# T8 sequence: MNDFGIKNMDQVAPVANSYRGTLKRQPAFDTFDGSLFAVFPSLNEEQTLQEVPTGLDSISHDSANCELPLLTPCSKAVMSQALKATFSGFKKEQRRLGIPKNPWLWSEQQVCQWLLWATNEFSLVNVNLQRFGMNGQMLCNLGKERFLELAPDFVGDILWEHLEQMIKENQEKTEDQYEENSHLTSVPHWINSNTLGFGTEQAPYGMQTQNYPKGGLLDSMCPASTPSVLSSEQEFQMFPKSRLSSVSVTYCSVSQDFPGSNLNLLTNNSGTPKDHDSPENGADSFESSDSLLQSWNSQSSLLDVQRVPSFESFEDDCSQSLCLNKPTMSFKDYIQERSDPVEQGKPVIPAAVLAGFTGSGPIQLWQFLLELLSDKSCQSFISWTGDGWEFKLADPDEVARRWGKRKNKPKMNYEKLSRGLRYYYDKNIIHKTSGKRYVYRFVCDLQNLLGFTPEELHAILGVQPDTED
# Summary of the method: as §1
# SPDEF = biological target: T9, SPDEF (Homo sapiens, UniProt O95238 1-335); settings: protein: recombinant; tags: N-terminal GST; dsDNA, one strand shown
# T9 sequence: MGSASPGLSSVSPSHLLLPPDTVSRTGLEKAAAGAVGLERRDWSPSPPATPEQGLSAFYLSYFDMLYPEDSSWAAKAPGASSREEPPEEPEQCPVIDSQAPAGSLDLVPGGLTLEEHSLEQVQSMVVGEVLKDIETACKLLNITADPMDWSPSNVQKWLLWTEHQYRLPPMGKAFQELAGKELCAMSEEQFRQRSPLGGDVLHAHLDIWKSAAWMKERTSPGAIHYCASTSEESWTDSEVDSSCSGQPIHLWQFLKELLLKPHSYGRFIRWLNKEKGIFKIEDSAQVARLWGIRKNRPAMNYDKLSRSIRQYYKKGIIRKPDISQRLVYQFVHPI
# Summary of the method: as §1
# ETV7 = biological target: T10, ETV7 (Homo sapiens, UniProt Q9Y603 1-341); settings: protein: recombinant; tags: N-terminal GST; dsDNA, one strand shown
# T10 sequence: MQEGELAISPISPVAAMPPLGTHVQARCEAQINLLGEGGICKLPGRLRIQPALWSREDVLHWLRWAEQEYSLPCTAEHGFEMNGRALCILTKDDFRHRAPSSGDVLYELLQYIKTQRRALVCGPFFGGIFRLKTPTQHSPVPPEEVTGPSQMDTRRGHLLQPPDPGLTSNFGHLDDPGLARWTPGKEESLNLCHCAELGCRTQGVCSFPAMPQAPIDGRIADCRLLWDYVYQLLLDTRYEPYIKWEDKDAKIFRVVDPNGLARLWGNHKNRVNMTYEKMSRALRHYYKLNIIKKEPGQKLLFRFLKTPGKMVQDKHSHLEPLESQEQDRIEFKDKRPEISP
# Summary of the method: as §1
# ELF5 = biological target: T11, ELF5 (Homo sapiens, UniProt Q9UKW6-2 1-255); settings: protein: recombinant; tags: N-terminal GST; dsDNA, one strand shown
# T11 sequence: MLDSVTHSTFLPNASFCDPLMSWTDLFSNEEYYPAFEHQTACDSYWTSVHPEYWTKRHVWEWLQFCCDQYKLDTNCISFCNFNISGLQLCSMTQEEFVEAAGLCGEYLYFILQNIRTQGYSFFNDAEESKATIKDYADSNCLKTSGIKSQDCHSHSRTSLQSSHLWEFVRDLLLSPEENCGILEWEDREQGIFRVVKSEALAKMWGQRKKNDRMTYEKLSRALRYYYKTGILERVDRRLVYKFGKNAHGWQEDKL
# Summary of the method: as §1
# ETV3 = biological target: T12, ETV3 (Homo sapiens, UniProt P41162-2 1-143); settings: protein: recombinant; tags: N-terminal GST; dsDNA, one strand shown
# T12 sequence: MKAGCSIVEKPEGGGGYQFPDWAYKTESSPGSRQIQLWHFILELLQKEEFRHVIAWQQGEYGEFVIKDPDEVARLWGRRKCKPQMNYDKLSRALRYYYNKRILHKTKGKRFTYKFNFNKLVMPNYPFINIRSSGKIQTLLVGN
# Summary of the method: as §1
# ETV6 = ETV6 (Homo sapiens, UniProt P41212 1-452); settings: protein: recombinant; tags: N-terminal GST; dsDNA, one strand shown
# Summary of the method: as §1
# ETV5, sequence (P41161 whole entry): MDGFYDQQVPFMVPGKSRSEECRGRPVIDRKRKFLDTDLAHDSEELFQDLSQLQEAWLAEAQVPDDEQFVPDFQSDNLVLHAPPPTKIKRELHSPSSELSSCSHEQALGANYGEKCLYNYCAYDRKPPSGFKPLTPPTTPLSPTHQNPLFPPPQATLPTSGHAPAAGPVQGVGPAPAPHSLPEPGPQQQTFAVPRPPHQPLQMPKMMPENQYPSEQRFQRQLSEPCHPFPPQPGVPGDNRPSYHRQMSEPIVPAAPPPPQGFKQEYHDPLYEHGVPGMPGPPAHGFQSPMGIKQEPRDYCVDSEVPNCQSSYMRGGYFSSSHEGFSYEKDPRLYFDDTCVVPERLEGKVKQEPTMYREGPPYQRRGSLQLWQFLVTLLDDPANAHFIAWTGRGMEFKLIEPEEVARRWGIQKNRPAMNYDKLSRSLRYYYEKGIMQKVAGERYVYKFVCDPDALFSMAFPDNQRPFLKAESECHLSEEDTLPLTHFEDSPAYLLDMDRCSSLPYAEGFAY
# ELF4, sequence (Q99607 whole entry): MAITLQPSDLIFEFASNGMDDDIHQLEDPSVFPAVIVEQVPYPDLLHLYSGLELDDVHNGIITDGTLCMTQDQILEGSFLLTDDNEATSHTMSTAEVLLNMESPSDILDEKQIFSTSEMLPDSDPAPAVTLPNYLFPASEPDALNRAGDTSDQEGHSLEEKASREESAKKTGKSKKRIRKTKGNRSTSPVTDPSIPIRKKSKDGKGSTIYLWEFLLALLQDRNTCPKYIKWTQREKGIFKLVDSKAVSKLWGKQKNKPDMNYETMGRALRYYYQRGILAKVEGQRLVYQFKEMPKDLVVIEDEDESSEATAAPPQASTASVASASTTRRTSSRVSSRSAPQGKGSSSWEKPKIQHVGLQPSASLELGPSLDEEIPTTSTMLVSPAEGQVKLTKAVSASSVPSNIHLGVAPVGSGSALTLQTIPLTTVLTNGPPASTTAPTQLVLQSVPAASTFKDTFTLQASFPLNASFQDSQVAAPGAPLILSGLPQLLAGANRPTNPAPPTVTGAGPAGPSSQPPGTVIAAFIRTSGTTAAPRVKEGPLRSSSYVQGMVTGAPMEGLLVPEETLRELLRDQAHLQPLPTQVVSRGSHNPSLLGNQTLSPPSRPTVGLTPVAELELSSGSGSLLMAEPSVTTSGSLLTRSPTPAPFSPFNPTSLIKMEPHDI
# CRX, sequence (O43186 whole entry): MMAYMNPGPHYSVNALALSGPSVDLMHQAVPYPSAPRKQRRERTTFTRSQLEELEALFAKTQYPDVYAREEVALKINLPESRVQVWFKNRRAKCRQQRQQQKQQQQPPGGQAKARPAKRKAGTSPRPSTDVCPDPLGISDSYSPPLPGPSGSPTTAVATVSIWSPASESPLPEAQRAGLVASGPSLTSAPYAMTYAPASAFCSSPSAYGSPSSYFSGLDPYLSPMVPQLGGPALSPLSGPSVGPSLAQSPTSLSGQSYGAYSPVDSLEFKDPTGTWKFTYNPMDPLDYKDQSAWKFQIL
# HSF1, sequence (Q00613 whole entry): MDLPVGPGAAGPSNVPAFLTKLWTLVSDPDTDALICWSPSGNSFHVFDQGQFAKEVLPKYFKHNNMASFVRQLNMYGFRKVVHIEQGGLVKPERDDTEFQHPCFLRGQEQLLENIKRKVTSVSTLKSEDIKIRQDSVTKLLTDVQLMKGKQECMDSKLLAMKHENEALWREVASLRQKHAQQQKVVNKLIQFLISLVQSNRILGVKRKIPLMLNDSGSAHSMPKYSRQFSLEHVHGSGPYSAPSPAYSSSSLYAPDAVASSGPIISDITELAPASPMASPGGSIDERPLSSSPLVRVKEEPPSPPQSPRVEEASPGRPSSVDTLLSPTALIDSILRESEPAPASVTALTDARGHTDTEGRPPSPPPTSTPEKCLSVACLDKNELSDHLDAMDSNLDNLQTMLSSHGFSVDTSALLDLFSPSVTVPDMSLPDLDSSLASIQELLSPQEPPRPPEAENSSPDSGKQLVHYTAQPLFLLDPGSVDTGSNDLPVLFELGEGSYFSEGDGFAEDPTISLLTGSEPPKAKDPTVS
# ETV6, sequence (P41212 whole entry): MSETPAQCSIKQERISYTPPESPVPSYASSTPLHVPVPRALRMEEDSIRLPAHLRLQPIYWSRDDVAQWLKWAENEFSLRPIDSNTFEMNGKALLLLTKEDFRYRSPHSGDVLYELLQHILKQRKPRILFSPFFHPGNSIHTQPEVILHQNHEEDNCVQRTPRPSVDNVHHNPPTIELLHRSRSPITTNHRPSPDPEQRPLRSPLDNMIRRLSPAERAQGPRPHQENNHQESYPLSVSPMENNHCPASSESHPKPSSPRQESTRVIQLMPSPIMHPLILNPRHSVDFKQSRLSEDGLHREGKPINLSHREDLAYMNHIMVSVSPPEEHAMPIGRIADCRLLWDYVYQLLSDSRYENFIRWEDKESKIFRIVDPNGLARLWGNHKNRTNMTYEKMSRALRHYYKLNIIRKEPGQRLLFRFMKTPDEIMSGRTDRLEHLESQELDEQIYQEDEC
# ETV1, sequence (P50549 whole entry): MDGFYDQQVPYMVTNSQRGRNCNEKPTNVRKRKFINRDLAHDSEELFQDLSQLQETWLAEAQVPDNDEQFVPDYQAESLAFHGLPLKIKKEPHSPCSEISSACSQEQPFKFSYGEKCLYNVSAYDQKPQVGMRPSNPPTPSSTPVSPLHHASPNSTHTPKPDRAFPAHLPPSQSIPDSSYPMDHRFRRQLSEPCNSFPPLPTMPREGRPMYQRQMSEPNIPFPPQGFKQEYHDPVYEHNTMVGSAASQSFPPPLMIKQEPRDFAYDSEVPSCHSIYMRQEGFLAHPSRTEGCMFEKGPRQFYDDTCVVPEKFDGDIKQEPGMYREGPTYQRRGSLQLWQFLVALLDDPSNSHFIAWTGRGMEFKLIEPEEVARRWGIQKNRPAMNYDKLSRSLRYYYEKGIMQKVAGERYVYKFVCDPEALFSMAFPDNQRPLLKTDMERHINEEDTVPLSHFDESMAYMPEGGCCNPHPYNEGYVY
sequence,measurement,setting,value
TTCTCA,binding signal,FEV,"1.3 fold enrichment (6-mer frequency, TF over GST control)"
same,binding signal,ETV5,"1.33 fold enrichment (6-mer frequency, TF over GST control)"
same,binding signal,HSF1,"1.65 fold enrichment (6-mer frequency, TF over GST control)"
same,binding signal,SPIC,"1.5 fold enrichment (6-mer frequency, TF over GST control)"
same,binding signal,ELF4,"1.27 fold enrichment (6-mer frequency, TF over GST control)"
same,binding signal,ELK4,"1.34 fold enrichment (6-mer frequency, TF over GST control)"
same,binding signal,ETV2,"1.32 fold enrichment (6-mer frequency, TF over GST control)"
same,binding signal,ELF3,"1.39 fold enrichment (6-mer frequency, TF over GST control)"
same,binding signal,CRX,"1.34 fold enrichment (6-mer frequency, TF over GST control)"
same,binding signal,ETV1,"1.35 fold enrichment (6-mer frequency, TF over GST control)"
same,binding signal,ERF,"1.21 fold enrichment (6-mer frequency, TF over GST control)"
same,binding signal,ETV3L,"1.23 fold enrichment (6-mer frequency, TF over GST control)"
same,binding signal,ETS2,"1.21 fold enrichment (6-mer frequency, TF over GST control)"
same,binding signal,SPDEF,"1.17 fold enrichment (6-mer frequency, TF over GST control)"
same,binding signal,ETV7,"1.26 fold enrichment (6-mer frequency, TF over GST control)"
same,binding signal,ELF5,"1.23 fold enrichment (6-mer frequency, TF over GST control)"
same,binding signal,ETV3,"1.34 fold enrichment (6-mer frequency, TF over GST control)"
same,binding signal,ETV6,"1.26 fold enrichment (6-mer frequency, TF over GST control)"

# Reference: PMC7862700, “An all-to-all approach to the identification of sequence-specific readers for epigenetic DNA modifications on cytosine”
